The text below walks through data of ChEMBL document CHEMBL1961873, “Compounds: GSK PKIS; Assays: Nanosyn kinase panel” (2012).

Structures are written as SMILES.

For assay [1], the target named is T1, Ephrin type-B receptor 2 (Homo sapiens) (UniProt P29323).
T1 sequence (whole entry): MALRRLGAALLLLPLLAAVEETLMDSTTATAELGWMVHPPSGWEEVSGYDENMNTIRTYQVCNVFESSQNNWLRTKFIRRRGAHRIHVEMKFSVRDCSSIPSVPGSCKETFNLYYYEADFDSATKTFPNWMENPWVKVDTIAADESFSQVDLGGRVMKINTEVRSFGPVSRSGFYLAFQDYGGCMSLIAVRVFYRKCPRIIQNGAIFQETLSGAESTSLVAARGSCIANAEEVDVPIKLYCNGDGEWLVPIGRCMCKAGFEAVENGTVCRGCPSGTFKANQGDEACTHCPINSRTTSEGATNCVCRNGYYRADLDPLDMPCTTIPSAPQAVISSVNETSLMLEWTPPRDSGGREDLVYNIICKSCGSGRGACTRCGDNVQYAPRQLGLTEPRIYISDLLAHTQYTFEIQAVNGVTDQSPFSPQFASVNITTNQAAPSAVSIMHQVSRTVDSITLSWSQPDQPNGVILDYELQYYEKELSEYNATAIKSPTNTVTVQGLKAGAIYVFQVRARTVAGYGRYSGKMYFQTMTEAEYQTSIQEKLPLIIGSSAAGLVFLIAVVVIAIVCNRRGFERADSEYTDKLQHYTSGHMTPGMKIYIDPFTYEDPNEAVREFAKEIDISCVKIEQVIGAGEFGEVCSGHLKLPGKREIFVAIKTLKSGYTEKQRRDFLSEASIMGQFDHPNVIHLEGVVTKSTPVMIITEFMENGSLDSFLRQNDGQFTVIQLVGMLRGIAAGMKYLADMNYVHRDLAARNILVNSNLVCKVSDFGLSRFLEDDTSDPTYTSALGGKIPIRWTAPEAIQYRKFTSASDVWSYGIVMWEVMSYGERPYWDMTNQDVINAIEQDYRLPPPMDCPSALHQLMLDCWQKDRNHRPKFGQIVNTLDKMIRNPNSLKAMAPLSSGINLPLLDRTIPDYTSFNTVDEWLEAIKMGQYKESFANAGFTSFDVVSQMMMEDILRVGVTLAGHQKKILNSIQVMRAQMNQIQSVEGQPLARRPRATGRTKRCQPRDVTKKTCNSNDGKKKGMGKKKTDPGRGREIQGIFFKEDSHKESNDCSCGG
The following applies: at 1 µM.

The target in assay [2] is T2, Ephrin type-B receptor 3 (Homo sapiens) (UniProt P54753).
T2 sequence (whole entry): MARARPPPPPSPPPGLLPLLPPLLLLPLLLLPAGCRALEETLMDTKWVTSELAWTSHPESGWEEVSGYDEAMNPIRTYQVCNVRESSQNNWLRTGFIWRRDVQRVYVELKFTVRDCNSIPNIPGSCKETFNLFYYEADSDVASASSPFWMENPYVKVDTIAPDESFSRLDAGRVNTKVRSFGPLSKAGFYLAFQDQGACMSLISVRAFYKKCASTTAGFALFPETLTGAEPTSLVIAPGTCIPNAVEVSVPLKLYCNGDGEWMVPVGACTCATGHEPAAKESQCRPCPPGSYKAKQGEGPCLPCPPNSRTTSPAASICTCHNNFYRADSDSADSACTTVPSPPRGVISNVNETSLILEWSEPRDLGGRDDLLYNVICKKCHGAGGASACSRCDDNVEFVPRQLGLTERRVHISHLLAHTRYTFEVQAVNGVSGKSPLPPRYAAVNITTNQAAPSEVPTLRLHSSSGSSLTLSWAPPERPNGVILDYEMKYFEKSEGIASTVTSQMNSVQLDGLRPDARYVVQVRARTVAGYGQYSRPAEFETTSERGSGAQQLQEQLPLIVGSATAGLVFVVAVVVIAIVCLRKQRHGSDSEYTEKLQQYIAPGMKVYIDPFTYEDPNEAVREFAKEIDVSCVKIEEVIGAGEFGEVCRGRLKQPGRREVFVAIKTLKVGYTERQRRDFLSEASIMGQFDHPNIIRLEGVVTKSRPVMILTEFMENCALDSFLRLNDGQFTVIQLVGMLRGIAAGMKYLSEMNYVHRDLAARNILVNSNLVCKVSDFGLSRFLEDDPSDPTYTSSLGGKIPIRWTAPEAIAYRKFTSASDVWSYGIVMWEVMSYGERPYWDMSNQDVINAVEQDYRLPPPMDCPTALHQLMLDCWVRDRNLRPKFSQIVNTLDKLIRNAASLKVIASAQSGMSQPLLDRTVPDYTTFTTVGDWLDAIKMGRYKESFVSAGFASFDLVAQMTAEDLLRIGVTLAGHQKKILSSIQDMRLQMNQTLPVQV
The following applies: at 0.1 µM.

In assay [3] the target is T2, Ephrin type-B receptor 3 (Homo sapiens). The following applies: at 1 µM.
Assay [4] has as its target T3, Ephrin type-B receptor 4 (Homo sapiens) (UniProt P54760).
T3 sequence (whole entry): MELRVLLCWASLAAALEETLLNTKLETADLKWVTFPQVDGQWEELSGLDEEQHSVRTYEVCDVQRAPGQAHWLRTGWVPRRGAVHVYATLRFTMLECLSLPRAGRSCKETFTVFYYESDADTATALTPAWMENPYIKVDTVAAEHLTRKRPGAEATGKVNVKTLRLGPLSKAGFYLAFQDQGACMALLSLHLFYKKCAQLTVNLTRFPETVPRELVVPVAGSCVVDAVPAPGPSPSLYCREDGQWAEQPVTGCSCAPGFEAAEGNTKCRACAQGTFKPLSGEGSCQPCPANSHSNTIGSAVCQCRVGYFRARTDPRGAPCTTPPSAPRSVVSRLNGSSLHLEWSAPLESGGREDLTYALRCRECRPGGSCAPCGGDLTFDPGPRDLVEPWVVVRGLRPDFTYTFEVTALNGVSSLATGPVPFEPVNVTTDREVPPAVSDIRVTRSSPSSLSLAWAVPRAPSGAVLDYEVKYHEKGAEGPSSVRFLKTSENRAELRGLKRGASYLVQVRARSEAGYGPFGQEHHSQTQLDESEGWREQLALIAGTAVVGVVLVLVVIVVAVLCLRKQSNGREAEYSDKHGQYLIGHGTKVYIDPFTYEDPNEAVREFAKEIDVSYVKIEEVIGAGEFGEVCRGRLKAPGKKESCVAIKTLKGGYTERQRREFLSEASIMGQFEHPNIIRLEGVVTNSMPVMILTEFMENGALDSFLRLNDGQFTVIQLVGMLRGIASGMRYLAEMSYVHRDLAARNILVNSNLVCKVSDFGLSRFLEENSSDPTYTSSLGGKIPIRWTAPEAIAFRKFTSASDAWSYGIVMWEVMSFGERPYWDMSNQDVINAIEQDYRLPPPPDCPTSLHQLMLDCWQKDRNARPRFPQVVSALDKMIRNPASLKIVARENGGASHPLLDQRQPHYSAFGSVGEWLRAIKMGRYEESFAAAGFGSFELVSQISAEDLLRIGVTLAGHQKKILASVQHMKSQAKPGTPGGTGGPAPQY
The following applies: at 0.1 µM.

Assay [5] concerns the target T3, Ephrin type-B receptor 4 (Homo sapiens). The settings on record: at 1 µM.
The target in assay [6] is Receptor tyrosine-protein kinase erbB-2 (Homo sapiens) (UniProt P04626). The following applies: at 0.1 µM.
Chain of Receptor tyrosine-protein kinase erbB-2 (Homo sapiens) (P04626 whole entry): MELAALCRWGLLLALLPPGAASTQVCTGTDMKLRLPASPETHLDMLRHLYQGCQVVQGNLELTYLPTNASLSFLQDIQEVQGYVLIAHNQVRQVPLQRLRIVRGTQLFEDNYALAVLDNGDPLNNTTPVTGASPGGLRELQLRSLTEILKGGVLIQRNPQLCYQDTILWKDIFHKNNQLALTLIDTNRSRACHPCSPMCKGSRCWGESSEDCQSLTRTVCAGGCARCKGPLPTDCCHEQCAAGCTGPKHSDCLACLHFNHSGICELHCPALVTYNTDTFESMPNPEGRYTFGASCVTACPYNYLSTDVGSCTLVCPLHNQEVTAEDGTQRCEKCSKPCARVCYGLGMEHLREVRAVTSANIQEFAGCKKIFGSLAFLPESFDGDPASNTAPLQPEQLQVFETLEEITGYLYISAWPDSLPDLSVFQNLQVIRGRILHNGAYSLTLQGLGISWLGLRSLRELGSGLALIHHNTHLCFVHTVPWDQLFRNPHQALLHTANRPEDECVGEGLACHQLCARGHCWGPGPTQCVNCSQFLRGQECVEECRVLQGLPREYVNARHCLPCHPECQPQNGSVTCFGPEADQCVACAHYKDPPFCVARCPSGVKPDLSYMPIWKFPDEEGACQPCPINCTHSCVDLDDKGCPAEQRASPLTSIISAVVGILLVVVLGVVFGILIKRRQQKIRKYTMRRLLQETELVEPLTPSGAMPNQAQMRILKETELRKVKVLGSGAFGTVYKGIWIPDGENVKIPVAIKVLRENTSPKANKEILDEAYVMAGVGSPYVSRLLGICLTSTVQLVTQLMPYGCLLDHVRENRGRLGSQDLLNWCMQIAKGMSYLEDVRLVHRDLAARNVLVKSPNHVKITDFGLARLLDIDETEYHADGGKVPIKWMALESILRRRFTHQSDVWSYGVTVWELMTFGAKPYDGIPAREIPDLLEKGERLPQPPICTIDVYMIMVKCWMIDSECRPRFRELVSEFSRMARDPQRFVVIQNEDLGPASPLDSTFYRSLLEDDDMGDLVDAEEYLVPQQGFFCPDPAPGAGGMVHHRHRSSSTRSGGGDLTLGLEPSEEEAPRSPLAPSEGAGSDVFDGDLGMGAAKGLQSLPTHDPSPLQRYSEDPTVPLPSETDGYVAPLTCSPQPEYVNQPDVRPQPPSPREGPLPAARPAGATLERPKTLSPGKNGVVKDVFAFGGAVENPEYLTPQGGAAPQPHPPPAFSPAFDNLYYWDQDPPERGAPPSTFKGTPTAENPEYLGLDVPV
Assay [7] has the same target. The following applies: at 1 µM.
The target of assay [8] is Receptor tyrosine-protein kinase erbB-4 (Homo sapiens) (UniProt Q15303). The following applies: at 0.1 µM.
Chain of Receptor tyrosine-protein kinase erbB-4 (Homo sapiens) (Q15303 whole entry): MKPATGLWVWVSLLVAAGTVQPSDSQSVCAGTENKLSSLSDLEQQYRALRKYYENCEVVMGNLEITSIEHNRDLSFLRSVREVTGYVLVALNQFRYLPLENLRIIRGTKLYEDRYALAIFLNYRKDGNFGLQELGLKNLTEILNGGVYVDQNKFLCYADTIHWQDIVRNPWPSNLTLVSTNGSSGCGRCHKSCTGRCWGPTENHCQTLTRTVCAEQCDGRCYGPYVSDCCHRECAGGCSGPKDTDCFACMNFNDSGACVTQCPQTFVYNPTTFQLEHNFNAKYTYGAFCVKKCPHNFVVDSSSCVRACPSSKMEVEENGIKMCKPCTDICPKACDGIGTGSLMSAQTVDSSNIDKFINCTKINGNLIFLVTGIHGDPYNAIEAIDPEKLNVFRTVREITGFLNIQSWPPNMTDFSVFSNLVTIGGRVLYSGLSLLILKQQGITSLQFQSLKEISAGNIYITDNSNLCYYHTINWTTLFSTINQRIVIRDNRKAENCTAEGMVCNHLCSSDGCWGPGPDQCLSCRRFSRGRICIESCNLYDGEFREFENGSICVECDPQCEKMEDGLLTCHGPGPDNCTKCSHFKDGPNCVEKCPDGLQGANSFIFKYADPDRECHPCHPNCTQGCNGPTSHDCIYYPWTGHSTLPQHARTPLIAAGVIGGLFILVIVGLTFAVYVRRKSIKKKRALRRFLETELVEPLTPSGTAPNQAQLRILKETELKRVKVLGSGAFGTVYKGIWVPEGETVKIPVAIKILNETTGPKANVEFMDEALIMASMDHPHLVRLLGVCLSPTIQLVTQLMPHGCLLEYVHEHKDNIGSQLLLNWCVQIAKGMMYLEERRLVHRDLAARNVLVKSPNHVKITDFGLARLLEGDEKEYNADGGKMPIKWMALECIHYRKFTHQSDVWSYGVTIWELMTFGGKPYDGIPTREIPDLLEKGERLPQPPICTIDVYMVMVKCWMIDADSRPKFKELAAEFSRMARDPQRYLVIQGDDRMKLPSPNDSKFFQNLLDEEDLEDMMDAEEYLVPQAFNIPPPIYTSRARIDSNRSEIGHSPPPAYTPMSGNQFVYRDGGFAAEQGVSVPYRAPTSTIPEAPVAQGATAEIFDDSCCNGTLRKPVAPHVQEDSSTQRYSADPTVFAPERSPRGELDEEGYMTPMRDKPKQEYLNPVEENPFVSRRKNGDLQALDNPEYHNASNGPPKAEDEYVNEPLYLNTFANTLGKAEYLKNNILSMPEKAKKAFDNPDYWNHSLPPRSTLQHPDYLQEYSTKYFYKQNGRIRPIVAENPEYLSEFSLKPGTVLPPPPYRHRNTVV
Assay [9] has the same target. The settings on record: at 1 µM.
The target in assay [10] is Tyrosine-protein kinase Fer (Homo sapiens) (UniProt P16591). The following applies: at 0.1 µM.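 Further: reported figures are averaged percent inhibition of FER.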
Chain of Tyrosine-protein kinase Fer (Homo sapiens) (P16591 whole entry, looked up): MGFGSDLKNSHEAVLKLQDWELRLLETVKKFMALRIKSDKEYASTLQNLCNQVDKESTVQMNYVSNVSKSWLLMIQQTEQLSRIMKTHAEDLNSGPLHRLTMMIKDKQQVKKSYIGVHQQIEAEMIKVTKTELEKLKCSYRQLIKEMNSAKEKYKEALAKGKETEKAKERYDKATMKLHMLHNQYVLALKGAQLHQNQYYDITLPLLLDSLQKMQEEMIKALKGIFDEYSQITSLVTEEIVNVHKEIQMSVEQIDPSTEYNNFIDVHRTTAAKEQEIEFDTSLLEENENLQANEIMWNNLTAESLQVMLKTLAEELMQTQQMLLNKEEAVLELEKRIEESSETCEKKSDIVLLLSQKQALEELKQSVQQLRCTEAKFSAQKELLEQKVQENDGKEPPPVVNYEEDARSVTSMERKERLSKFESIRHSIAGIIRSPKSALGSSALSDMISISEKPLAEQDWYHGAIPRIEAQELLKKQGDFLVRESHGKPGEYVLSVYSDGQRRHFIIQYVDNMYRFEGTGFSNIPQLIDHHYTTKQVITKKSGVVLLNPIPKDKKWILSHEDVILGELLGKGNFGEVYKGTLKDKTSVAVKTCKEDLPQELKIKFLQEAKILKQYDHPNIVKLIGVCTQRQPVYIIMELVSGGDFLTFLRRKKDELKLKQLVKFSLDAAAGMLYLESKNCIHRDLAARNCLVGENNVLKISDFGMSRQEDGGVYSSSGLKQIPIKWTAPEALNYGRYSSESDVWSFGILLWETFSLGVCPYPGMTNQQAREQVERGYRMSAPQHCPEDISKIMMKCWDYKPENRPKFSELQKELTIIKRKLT

As to `Cc1nnc(-c2ccc(C)c(-c3ccc(C(=O)Nc4cccc(C#N)c4)cc3)c2)o1`, the inhibition in assay [1] was determined as 8.63%; in assay [2], 4.01%; in assay [3], 4.32%; in assay [4], 1.3%; in [5], 1.73%; in assay [6] it was 2.71%. Further, the inhibition in [7] was 2.09%; in assay [8], 11%; in [9], 16.2%; in assay [10] it was 2%.
As for `CC1=C(C(=O)Nc2ccc3[nH]ncc3c2)C(c2ccc(Cl)c(Cl)c2)CC(=O)N1` (centres undefined), the inhibition in assay [1] came to 12.5%; in [2], 3.28%; in assay [3], 2.88%; in assay [4] it was 1.18%; in [5], 1.59%; in assay [6], 0.3%. Besides, the inhibition is 0.63% in assay [7], 8.29% in assay [8], 17.8% in assay [9] and 1.45% in assay [10].
Take `NC(=O)c1ccc(-c2nc(-c3ccccn3)c(-c3ccc4c(c3)OCO4)[nH]2)cc1`: the inhibition in assay [1] was determined as 6.48%; in assay [2], 4.63%; in assay [3], 1.89%; in assay [4] it was 3.74%; in [5], 1.95%; in [6], 2.99%. The inhibition in assay [7] was 0.42%; in [8] it was 7.53%; in [9], 11.4%; in [10], 1.79%.
`Nc1nc(-c2ccccn2)c(-c2ccc3ncccc3n2)s1`: the inhibition was 3.51% in [1]; 2.99% in assay [2]; 3.23% in assay [3]; 2.74% in assay [4]; 0.44% in [5]; 1.34% in [6]. The inhibition stood at 4.11% in assay [7], 7.11% in [8], 8.52% in [9] and 0.93% in assay [10].
On to `COc1cc(C)c(NC(=O)CN(C)C)cc1Nc1nc(Nc2cccc(F)c2C(N)=O)c2cc[nH]c2n1`, for which the inhibition was determined as 8.75% in [1]; 4.52% in assay [2]; 0.2% in assay [3]; 2.62% in assay [4]; 1.31% in [5]; 0.48% in assay [6]. Further, the inhibition was -0.4% in assay [7], 10.4% in [8], 32.1% in assay [9] and 81.8% in assay [10].
As to `c1cnn2ncc(-c3ccnc(Nc4ccc5c(c4)OCCO5)n3)c2c1`, the inhibition was determined as 29.4% in assay [1]; 3.36% in assay [2]; 6.8% in assay [3]; 3.69% in assay [4]; 12.5% in assay [5]; 1.94% in [6]. Besides, the inhibition turned out to be 2.67% in [7], 8.29% in [8], 12.4% in assay [9] and 10.7% in assay [10].
As to `CS(=O)(=O)Nc1ccc(N/C=C2\C(=O)Nc3ccccc32)cc1`, the inhibition was 0.55% in assay [1]; -5.53% in assay [2]; -3.88% in assay [3]; 0.19% in [4]; -0.64% in [5]; -3.57% in [6]. For the same compound, the inhibition in [7] is -1.76%; in assay [9], -9.44%; in [10], 1.8%.
Take `CCn1c(-c2nonc2N)nc2cncc(C(=O)N3CCNCC3)c21`: the inhibition in assay [1] stood at 7.73%; in [2] it was 3.36%; in assay [3], 3.77%; in assay [4] it was 2.94%; in assay [5], 3.87%; in assay [6], 38.2%. Besides, the inhibition was found to be 2.97% in [7], 9.03% in [8], 10.6% in assay [9] and 1.53% in assay [10].
Take `Cn1cc(C=C2C(=O)Nc3cccnc32)c2ccccc21`: the inhibition in assay [1] was 12%; in [2], 4.59%; in assay [3], -0.71%; in assay [4], 0.9%; in assay [5], 5.16%; in assay [6] it was 0.95%. Further, the inhibition in [7] stood at 3.11%; in assay [8], 9.66%; in assay [9], 9.14%; in [10], 0.48%.
`Cc1cccc(-c2n[nH]cc2-c2ccc3ncccc3n2)n1`: the inhibition in assay [1] was 5.67%; in assay [2], 2.71%; in assay [3] it was 1.95%; in assay [4] it was -0.2%; in assay [5] it was 2.61%; in assay [6] it was 1.42%. The inhibition was -0.81% in assay [7], 2.27% in [8], 4% in assay [9] and 0.04% in assay [10].
Regarding `Nc1ncnc2occ(-c3ccc(NC(=O)Nc4cc(C(F)(F)F)cc(C(F)(F)F)c4)cc3)c12`, the inhibition is 68.2% in [1]; 6.66% in assay [2]; 27.9% in assay [3]; 9.24% in assay [4]; 41.4% in assay [5]; -1.28% in assay [6]. Besides, the inhibition in assay [7] was -3.43%; in assay [8], 9.75%; in assay [9] it was 5.89%; in assay [10], 1.71%.
For the compound `O=C1NC(=O)C(N2CCc3ccccc32)=C1c1ccc(Cl)cc1`, the inhibition in assay [1] was 12.6%; in assay [2] it was 7.43%; in assay [3], 6.04%; in assay [4] it was 3.92%; in assay [5] it was 1.54%; in [6], 0.97%. Further, the inhibition in [7] was -4.09%; in [8], 8.85%; in [9], 24%; in [10] it was 2.88%.
For the compound `CC1=C(C(=O)Nc2ccc3[nH]ncc3c2)C(c2ccc3ccccc3c2)CC(=O)N1` (centres undefined), the inhibition in assay [1] was 8.42%; in assay [2], 4.2%; in assay [3] it was 4.54%; in assay [4], 3.21%; in [5] it was 3.76%; in assay [6], 0.89%. For the same compound, the inhibition in assay [7] came to 2.88%; in assay [8], 12.7%; in assay [9], 39.6%; in assay [10] it was 2.1%.
With `CCN1CCC(CC(=O)Nc2n[nH]c3nc(-c4cccs4)c(Br)cc23)CC1`, the inhibition in [1] is 1.96%; in assay [2], -2.11%; in [3], -3.61%; in [4], -1.44%; in assay [5] it was -2.19%; in assay [6], -4.26%. For the same compound, the inhibition in [7] is -1.56%; in [8], -5.1%; in assay [9] it was -7.08%; in [10] it was 0.22%.
